Only some compounds are listed: those with a hit (about 8.1% of all), similar ones and a draw of the others.
PINK1 expr mod – modulators of PINK1 expression; PINK1 immunofluorescence, high-content cytometry, 24 h; Potency, µM (top dose mostly 76.6 µM), hits mostly activators; 410,000 tested, 0.2% active; active = well fitted activation curve with a large enough effect; inconclusive = small, poorly fitted or top-dose-only effect; cell line not stated here; note: nearly all actives have a fitted effect of over 65% in size
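Compound titrations (5 concentrations, 24 h) on a stable cell line; DMSO and CCCP controls. Endpoint: fixed-cell PINK1 immunofluorescence with mitochondrial, cell and nuclear markers, scanned by microplate cytometer.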
Epigenetic derep – derepresses silenced GFP reporter in murine cells; murine LDR cells, GFP reporter derepression, 30 h; Potency, µM (series often up to 53.9 µM), usual class: activators; 280,000 tested, 0.2% active; note: nearly all actives have a fitted effect of over 60% in size
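Murine LDR cells bearing a silenced CMV-driven GFP reporter were exposed to compound for 30 h at 37 C. After PBS washes, GFP-positive cells (20-120 um objects) counted by laser-scanning microplate cytometry.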
Sfp PPTase inh – inhibitors of Bacillus subtilis Sfp phosphopantetheinyl transferase | Biochemical Sfp PPTase activity, qHTS | Q9F4F7 | AID 1490 | Potency, µM, hits mostly inhibitors | 310,000 tested, 3.5% active;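 note: the enzyme is Sfp with the accession as filed and its product quenches rhodamine fluorescence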
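Sfp 15 nM + cpd, 15 min RT; start w/ rhodamine-CoA 5 uM, BHQ-2-YbbR 12.5 uM (final); 50 mM Hepes pH 7.6, 10 mM MgCl2, 0.01% NP-40, 0.01% BSA; read 525/598 nm at 0 and 30 min.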
ClpP mod – qHTS Assay for Activators of ClpP; ATP-dependent Clp protease proteolytic subunit (Bacillus subtilis (strain 168)), P80244; Potency, µM (highest dose often 57.5 µM); 340,000 tested, 1.9% active; purified B. subtilis ClpP, FRET peptide cleavage, 20 min; active = well fitted falling curve with a large enough effect; inconclusive = small, poorly fitted or top-dose-only effect; inactive = no such curve, though single readings can be large or run the other way; note: the source files actives as falling curves though it sought activators and does not explain the sign; nearly all actives have a fitted effect of over 65% in size
Target sequence (P80244 whole entry, looked up): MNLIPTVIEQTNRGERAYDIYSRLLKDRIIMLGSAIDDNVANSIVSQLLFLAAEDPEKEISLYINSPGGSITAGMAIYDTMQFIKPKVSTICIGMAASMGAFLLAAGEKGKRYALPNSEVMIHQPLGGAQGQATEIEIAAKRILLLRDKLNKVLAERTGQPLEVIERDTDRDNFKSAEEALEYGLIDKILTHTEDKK
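FRET quenching reversal measured ClpP activation: 10 microg/mL B. subtilis ClpP at pH 8 with the FRET-FV decapeptide, read at 430 nm after 320 nm excitation. The 20-min minus 0-min signal was scaled between DMSO/no-enzyme wells and ADEP (5.8 microM final).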
VP16 counter – counter-screen for ROR gamma inhibitors: Gal4-VP16 reporter. Drosophila S2 Gal4-VP16 UAS-luciferase, luminescence, 20 h. Potency, µM (top dose mostly 53.6 µM), most hits filed as inhibitors. 310,000 tested, 3.5% active;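 note: Gal4-VP16 expression switched on by copper sulfate through the metallothionein promoter; nearly all actives have a fitted effect of over 50% in size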
RORgamma inh – inhibitors of mouse ROR gamma transcriptional activity. P51450. Drosophila S2 Gal4-RORgamma UAS-luciferase reporter, 20 h. Potency, µM (series often up to 53.6 µM), most hits filed as inhibitors. 310,000 tested, 5.4% active. AID 2551; note: nearly all actives have a fitted effect of over 60% in size
Target sequence (P51450 whole entry, looked up, the tested form may be a part): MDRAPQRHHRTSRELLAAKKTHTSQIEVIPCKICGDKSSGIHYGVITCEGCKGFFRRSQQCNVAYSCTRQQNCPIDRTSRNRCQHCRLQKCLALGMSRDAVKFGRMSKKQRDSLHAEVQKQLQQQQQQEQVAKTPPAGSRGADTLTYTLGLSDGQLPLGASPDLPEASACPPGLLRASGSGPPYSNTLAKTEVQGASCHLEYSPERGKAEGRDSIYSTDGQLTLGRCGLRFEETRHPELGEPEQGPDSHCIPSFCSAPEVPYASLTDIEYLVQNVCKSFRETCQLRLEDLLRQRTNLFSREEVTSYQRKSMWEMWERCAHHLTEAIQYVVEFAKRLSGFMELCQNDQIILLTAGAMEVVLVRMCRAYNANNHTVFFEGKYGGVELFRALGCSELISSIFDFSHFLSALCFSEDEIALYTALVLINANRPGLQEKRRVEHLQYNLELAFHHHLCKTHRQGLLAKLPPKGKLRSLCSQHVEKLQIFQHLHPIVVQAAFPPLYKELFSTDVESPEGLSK
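In this cell-based reporter format, copper sulfate (700 uM final) drives Gal4–ROR gamma fusion expression from a metallothionein promoter in Drosophila Schneider cells; compounds preincubated 1 hr, reporter read after 20 hr at ambient temperature.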
Hits are given with their value; i = inactive; ? = inconclusive; nt = no result given; [ ] = dose if it differs, or a comment. Unless noted, calls come from the whole dose curve; as a rule, active = well fitted curve in the direction sought with a large enough effect; inconclusive = small, poorly fitted or top-dose-only effect, or another doubt; inactive = no such curve, though single readings can be large; an effect the other way counts as inactive or inconclusive.

SMILES	PINK1 expr mod	Epigenetic derep	Sfp PPTase inh	ClpP mod	VP16 counter	RORgamma inh
Cc1cc(C)nc(Sc2ncnc(N)c2[N+](=O)[O-])n1	i	i	50µM	nt	8.9µM	6.3µM
CC(=O)O[C@@H]1CC2C(C)(C)C(=O)C=C[C@]2(C)C2CC[C@]3(C)C(=CC[C@H]3C3CO[C@@H](C(C)(C)O)[C@H](O)C3)[C@@]21C (stereo partly specified)	nt	i	89.1µM	nt	i	i
COc1ccc(-n2ccc(-c3sc(NCc4cc(OC)c5c(c4)OCO5)nc3C)n2)cc1	i	nt	nt	nt	nt	nt
O=C(NCc1ccco1)c1ccc([N+](=O)[O-])o1	i	i	i	i	i	5µM
Cc1ccc2c(c1)CN(C(=O)CC(c1ccccc1)c1ccco1)CC(C)O2 (stereo unspecified)	i	nt	nt	nt	nt	nt
CN(C)c1ccc(/C=C/c2ccc3cc(F)ccc3n2)cc1	i	nt	nt	i	nt	nt
Cc1cc(C(=O)N/N=C/c2cccnc2)n[nH]1	i	i	i	nt	i	i
CC(C)c1ccc2c(c1)C1(NN=C(c3ccccc3)S1)C(=O)N2 (stereo unspecified)	?	i	i	i	5µM	5.6µM
Cc1nn2c(NCCCN(C)C)c3c(nc2c1-c1ccccc1)CCC3	i	i	i	i	i	11µM
COC(=O)c1ccc(CSc2ncnc3sc(C)c(C)c23)o1	nt	i	i	i	?	18µM
CCOc1cccc(C2C(C(=O)c3ccc(C)o3)=C(O)C(=O)N2c2nccs2)c1 (stereo unspecified)	i	i	56µM	i	i	i
CSc1ccc(/C=N/n2c(COc3ccccc3)n[nH]c2=S)cc1	i	nt	i	i	?	?
Cc1ccc(NC(=S)N2CCN(S(=O)(=O)c3ccc(C)cc3)CC2)cc1	i	nt	i	i	i	13µM
CCCn1c(NC(=O)c2cccc(S(=O)(=O)N3CCCC3)c2)nc2ccccc21	i	i	i	?	6.31µM	2.82µM
CC(=O)c1ccc(NC(=S)NC(=O)/C=C/c2ccc(F)cc2)cc1	i	nt	i	nt	i	?
COc1ccc2nc(NC(=O)c3ccco3)sc2c1	i	nt	i	i	10µM	10µM
O=C(Nc1nccs1)c1cc(-c2ccncc2)nc2ccccc12	i	i	i	nt	i	i
O=c1oc2c(-c3ccc([N+](=O)[O-])cc3)cc(O)cc2s1	i	i	40µM	nt	i	i
C1=Cc2ccccc2/C1=C\c1cc2c3c(c1)CCCN3CCC2	i	nt	nt	i	nt	nt
CCOc1ccc(C2CC(=O)Nc3nc(SCc4ccccc4C)[nH]c(=O)c32)cc1OC (stereo unspecified)	i	i	nt	i	nt	nt
COc1ccc2[nH]c(=O)c(CN(CCN(C)C)C(=O)NCc3ccccc3)cc2c1	i	i	i	25µM	i	i
CC(C)CN(CC(C)C)S(=O)(=O)c1ccc(C(=O)Nc2sc3c(c2C(N)=O)CCN(C(C)C)C3)cc1	i	?	nt	i	nt	nt
COc1ccc(N(C(=O)c2ccc(Cl)cc2)S(=O)(=O)c2ccc(C)cc2)cc1	i	i	nt	i	nt	nt
Cc1ccc(Cn2cccc2/C=C2/C(=N)N3C=CSC3=NC2=O)cc1	i	i	i	i	?	13µM
[O]=[Bi][O]C(=O)[O][Bi]=[O]	nt	nt	i	nt	i	i[10 µM]
SMILES	PINK1 expr mod	Epigenetic derep	Sfp PPTase inh	ClpP mod	VP16 counter	RORgamma inh
COC(=O)c1cc(CNC(=O)c2ccncc2)cc(NC(=O)c2ccccc2Cl)c1	i	nt	nt	nt	nt	nt
Cc1ccc(NC(=O)Cn2c(C)cc(C)c(C#N)c2=O)cc1F	i	i	nt	i	nt	nt
Cc1ccc(-n2cc(CCCCCCCCC(=O)O)nn2)cc1	i	nt	i	i	i	i
COc1cc(OC)cc(C(=O)N2CCCC(n3cc(C(=O)NCC(C)C)nn3)C2)c1 (stereo unspecified)	i	nt	nt	nt	nt	nt
C=CCNc1oc(-c2ccc(OCC)cc2)nc1C#N	?	i	i	0.79µM	?	?
CCN(CC)S(=O)(=O)c1cccc(C(=O)N/N=C/c2ccc([N+](=O)[O-])o2)c1	i	i	i	i	?	10µM
CN(C)/C=N/c1sc2c(c1C#N)CCCC2	i	i	45µM	nt	i	i
COc1ccc(NC(=O)c2nnn(Cc3nc(-c4cc(Br)ccc4OC)oc3C)c2C)cc1	i	i	nt	i	nt	nt
CC1(C)Cc2c(sc(NC(=O)C(C)(C)C)c2C#N)C(C)(C)N1	i	i	i	i	i	i
CCOc1cc(N2CCOCC2)c(OCC)cc1NC(=O)CSc1ccccc1C(=O)O	i	nt	nt	i	nt	nt
Cc1cc2cc(CNC(=O)c3cccs3)ccc2n1C	i	i	45µM	i	i	i
O=C(/C=C/c1cccc([N+](=O)[O-])c1)NC(=S)Nc1ccccc1C(=O)O	nt	?	40µM	nt	?	?
O=C(Nc1ccc(-c2nc3ccccc3[nH]2)cc1)c1ccc2c(c1)OCO2	i	i	i	?	11µM	?
Cc1ccn2cc(CSc3ccccc3)nc2c1	i	i	i	i	8.91µM	12.6µM
Cc1ccc(C)c(NS(=O)(=O)c2cc(C(=O)O)ccc2Cl)c1	nt	i	nt	nt	nt	nt
N#Cc1cc([N+](=O)[O-])ccc1N1CCN(c2ccccc2O)CC1	i	i	i	i	i[10 µM]	?
Brc1ccc(-c2nnc(-c3ccco3)o2)cc1	i	i	i	i	i	i
O=C(NCc1ccccc1Cl)c1ccc2c(c1)NC(=O)C(CS(=O)(=O)Cc1ccc(F)cc1Cl)N2 (stereo unspecified)	i	i	nt	i	nt	nt
O=C(CCNS(=O)(=O)c1ccc2c(c1)CCN2C(=O)C1CC1)Nc1ccc(Cl)cc1	i	i	nt	i	nt	nt
CCc1cc2c(=O)n(Cc3ccco3)c(SCC(=O)NCC3CCCO3)nc2s1 (stereo unspecified)	i	nt	i	i	i	?
CO[C@H]1COC(=O)[C@H](C)NC(=O)C/C=C\[C@@H](C)[C@@H](NS(=O)(=O)c2ccc(C)cc2)COC(=O)[C@H](OCc2ccccc2)/C=C\[C@@H]1C	nt	i[10.1 µM]	i	nt	i[10 µM]	i[10 µM]
CCOC(=O)C1=C(C)N=C2SC(C(=O)OC)=CC(=O)N2C1c1ccc(OC)cc1 (stereo unspecified)	i	?	i	nt	?	1.8µM
CC(=O)NC1C(=O)N(CCN2CCOCC2)c2ccc(F)cc21 (stereo unspecified)	i	nt	71µM	i	i	i
CCc1cc(-c2n[nH]c(C)c2-c2nc(C)cs2)c(O)cc1OC	i	i	i	nt	?	13µM
CCn1c(-c2cc(-c3cccc(OC)c3)nc3ccccc23)n[nH]c1=S	i	i	?	i	?	5µM
CCCCNC(=O)NS(=O)(=O)c1ccc(C(=O)O)cc1	nt	nt	i	nt	i	i
COc1ccc2c(c1)C1=NN(/C(C)=C\C(C)=O)C(c3ccccc3)C1CC2 (stereo unspecified)	i	i	i	i	?	i

Screens as filed in PubChem BioAssay.
